According to ChEMBL document CHEMBL3988442, “University of Dundee, Small-Polar-MMV Screening Library” (2021):
Values joined by “and” are separate entries in the source; they are usually repeats but may differ in a detail not shown here. Equal values may be shown once. The campaign covered roughly 34,000 compounds. About 290 (0.85%) showed an effect of 50% or more. This excerpt belongs to a sample that is enriched for strong results.

Tested on: Plasmodium falciparum
Assay: Plasmodium falciparum sporozoite viability assay
Assay type: functional, organism-based
Parameters: scale not given: in the data most compounds retested in dose-response had high values

| Structure (SMILES) | Percent Effect (10 mM as filed; unlikely as a test dose) | Percent Effect |
| --- | --- | --- |
| Cc1nn(C)c(Cl)c1C1CCCN1C(=O)c1cnn(C)c1C1CC1 (configuration not stated) | – | 4.376% |
| CCn1c(N)nc2cc(C(=O)NCCNc3ncccc3C)cnc21 | -11.01% and -17.43% | – |
| O=C(Cn1cc(Cl)cn1)Nc1ccc2c(c1)OCCCO2 | -49.11% and -46.89% | – |
| Cc1cc(CN(C)C(=O)c2ccc(OC(C)C)nc2)no1 | – | 6.375% |
| CCc1ccc(-c2cc(C(F)(F)F)nc(N3CCC(N)CC3)n2)cc1 | 67.54% and 55.39% | – |
| CN(CC(=O)NCC(F)(F)F)Cc1nc2c(s1)CCCC2 | 29.9% and 31.57% | – |
| O=C(C1CC1)N1CCc2nc(C3CCN(C(=O)C4CC4)C3)nc(O)c2C1 (configuration not stated) | – | 2.355% |
| Cc1nc2ccccc2nc1CN1CCOC(Cn2cccn2)C1 (configuration not stated) | – | 6.321% |
| Cc1nc(C(NC(=O)c2cc(C(C)C)[nH]n2)c2ccccc2)n[nH]1 (configuration not stated) | – | 1.665% |
| CC(=O)NC1CCCN(C(=O)NCc2cc[nH]n2)C1 (configuration not stated) | – | -1.899% |
| CC(C)(C)n1ncc2c1CCCC2NCc1ccsc1 (configuration not stated) | 82.25% and 82.56% | – |
| Cc1cn2c(n1)CCC(NC(=O)c1[nH]ncc1Br)C2 (configuration not stated) | – | -6.244% |
| Cc1ccc(OCc2occc2C(=O)N2CCOC(C(=O)O)C2)cc1 (configuration not stated) | – | 16.87% |
| NCCO[C@H]1C[C@@H](O)C12CCN(C(=O)CCOc1ccccc1)CC2 | 3.322% and 1.71% | – |
| Fc1cnc(N2C[C@@H]3C[C@@H](c4nc(C5CC5)cs4)O[C@@H]3C2)nc1.O=C(O)C(F)(F)F | – | -20.62% |
| O=C1CN(c2ccc(CNC(=O)NCc3ccoc3)cc2)CCN1 | – | 13.47% |
| CCc1cc(C(=O)N2CCc3nc4c(C)csc4c(=O)n3CC2)on1 | – | -3.013% |
| OCC1CCCN1c1cc(NCCNc2cccnn2)ncn1 (configuration not stated) | 9.971% and -4.087% | – |
| CN1CCC(c2cccc(Cc3ccc(C(F)(F)F)cc3)n2)CC1 | – | 3.398% |
| CCCc1nnc(NC(=O)N2CCCC(NC(C)=O)C2)s1 (configuration not stated) | 54.93% and 67.74% | – |
| CC(=O)Nc1nc2c(s1)C1(CCN(C)CC1)Nc1ccccc1S2 | – | 12.96% |
| O=C(CCn1cc(Cl)cn1)Nc1ccc2c(c1)OCCO2 | 65.57% and 50.96% | – |

| Structure (SMILES) | Percent Effect (10 mM as filed; unlikely as a test dose) | Percent Effect |
| --- | --- | --- |
| CCNCc1ccc(OCc2ccc3c(c2)OCCO3)cc1.Cl | -24.62% and -4.131% | – |
| COCC(NC(=O)c1cn2ccsc2n1)c1ccnn1C (configuration not stated) | – | 0.7162% |
| CNc1cc(C)nc(N2C[C@H](C3CC3)[C@@H](N)C2)n1 | 11.54% and 8.166% and -2.157% | – |
| COc1ccc2c(c1)C(=O)NC1(CC2)CCN(Cc2ccncc2)C1 (configuration not stated) | – | 11.06% |
| CCOCc1nn(CC2CC2)c2c1CN(Cc1cccs1)CC2.O=C(O)C(F)(F)F.O=C(O)C(F)(F)F | – | 6.48% |
| CN(C)CCNC(=O)C1Cc2nc(-c3ccccc3)sc2N1CC1CC1.O=C(O)C(F)(F)F (configuration not stated) | 63.41% and 51.04% and 49.77% | – |
| CC(C)C(=O)N1CCN(Cc2csc(-c3ccccn3)n2)CC1 | 63.59% and 62.99% and 41.75% | – |
| COCCn1cc(CC(=O)Nc2nc3c(s2)CCC3)c2ccccc21 | 1.19% and -4.41% and -3.323% | – |
| O=C(Nc1ccc(Cl)cc1)c1nn(C2CCS(=O)(=O)C2)c2c1CCCC2 (configuration not stated) | -17.96% and -20.43% | – |
| CSc1cc2c(cc1NC(=O)NCC(=O)N(C)C)OCCO2 | -16.92% and -17.04% and -26.51% | – |
| COc1ncccc1NC(=O)C1CC1 | – | 5.184% |
| Cc1ccc(CN2CCCC(c3cncc(C)n3)C2)cn1 (configuration not stated) | – | 7.699% |
| CCC(NC(=O)CCNC(=O)c1ccccc1F)c1cc(C)ccn1 (configuration not stated) | -6.667% and 1.59% | – |
| CC(C)NC(=O)C1CCN(c2nc3nc[nH]c(=O)c3s2)CC1 | – | 4.304% |
| CC(C1CC1)N(C)C(=O)c1cnc(-c2ccc3c(c2)OCO3)s1 (configuration not stated) | 53.72% and 75.58% and 50.81% | – |
| N#Cc1cccc(N2CC3(CCN(C(=O)c4ccncc4)C3)CC2=O)c1.O=C(O)C(F)(F)F (configuration not stated) | – | -19.71% |
| O=C(c1cnccn1)N1CCN(Cc2csc(-c3ccccc3)n2)CC1 | – | 9.607% |
| CNC(=O)CN1CCC(c2cc(OC)cc(OC)c2)C1 (configuration not stated) | – | -3.657% |
| CCn1ncc2c1CCCC2NCc1cccc2c1OCO2 (configuration not stated) | 87.89% and 80.38% and 88.9% | – |
| Cc1cc(C(=O)N2CCN(c3ncc4c(n3)CCOC4)CC2)sc1C | – | -7.443% |
| CN(C)CCNC(=O)c1sc2ccccc2c1C1CCC(CN)CC1.Cl (configuration not stated) | – | 13.87% |
| CC[S+]([O-])CCc1nc(CC(C)C)nn1-c1ccc2c(c1)OCCO2 (configuration not stated) | 61.59% and 54.31% | – |

| Structure (SMILES) | Percent Effect (10 mM as filed; unlikely as a test dose) | Percent Effect |
| --- | --- | --- |
| Cc1nc(CN2CCOC(Cn3cncn3)C2)nc2ccccc12 (configuration not stated) | 1.85% and -1.802% and -10.11% | – |
| Nc1cccc(C2CN(C(=O)CN3CCOCC3)CCO2)n1 (configuration not stated) | – | 3.517% |
| CCOC[C@H]1CC[C@H]2[C@H](CCN2C(=O)c2cnccn2)O1 | – | 7.105% |
| CCC(CC)c1nnc(NC(=O)N2CCC(C(N)=O)CC2)s1 | -8.76% and -13.24% | – |
| NC(=O)c1ccc(NC(=O)Cn2cc(I)cn2)cc1 | 84.67% and 86.35% and 89.46% | – |
| Cc1nn(CC(C)C)c(N(C)C)c1CNCc1cccnc1N(C)C | – | 0% |
| COc1ccc(C(CO)NC(=O)Nc2cccc(F)c2)cc1 (configuration not stated) | 72.06% and 80.87% | – |
| Cc1nc(-c2nc(C(=O)N(C)C)c3ccccn23)cn1C(C)C | 38.79% and 23.46% and 42.96% | – |
| CCOc1cc(C)nc(N2CCN(C(=O)CN(C)C3CC3)CC2)n1 | – | 8.163% |
| CCC1CN(C(=O)c2ccc(O)cn2)CCC(=O)N1Cc1ccccc1 (configuration not stated) | 75.08% and 82.46% | – |
| COc1ncccc1CN1CCC2(CC1)CC(OCC1CC1)CO2.O=C(O)C(F)(F)F (configuration not stated) | – | 8.839% |
| COc1c(CNCc2ccc3c(c2)OCO3)c(C(C)C)nn1C | – | 7.092% |
| Cc1ccnc(NC(=O)c2cnc(C3CCCNC3)cn2)c1 (configuration not stated) | 70.96% and 81.72% and 59.47% | – |
| COCCOc1ccc(S(=O)(=O)Nc2cccnc2O)cc1C | -10.26% and -4.441% | – |
| C[C@H](NS(C)(=O)=O)C(=O)NCc1cc(-c2ccco2)n[nH]1 | – | -6.52% |
| Cc1noc(CNc2ccc(C(=O)N3CCCC(C)C3)cc2C)n1 (configuration not stated) | 12% and 12.75% and 4.849% | – |
| Cc1ccncc1CN1CCOCC1c1[nH]ncc1C (configuration not stated) | – | -4.491% |
| Fc1cccc(Cc2cncc(C3CCCN3C3CCOCC3)n2)c1 (configuration not stated) | – | -10.3% |
| Cc1cc(OCCC(=O)NCc2ccc(F)cc2)nnc1C | – | 1.961% |
| CC(=O)N1CCN(c2ccc3ccc(C(=O)NC4CCCC4)cn23)CC1 | – | -4.944% |
| Cc1cc(C(=O)N2CC[C@H]3C[C@H](c4ccncn4)O[C@@H]3C2)c(C)[nH]1 | – | -3.163% |
| CCC1CCCCN1C(=O)c1ccnc(N(C)C)c1 (configuration not stated) | – | 0.6463% |

| Structure (SMILES) | Percent Effect (10 mM as filed; unlikely as a test dose) | Percent Effect |
| --- | --- | --- |
| Cc1noc(C2CCCN(C(=O)c3ccc(N(C)C)nc3)C2)n1 (configuration not stated) | – | 8.423% |
| c1cc(-c2cncnc2)cc(-c2ccn(CC3CCNC3)n2)c1 (configuration not stated) | -11.99% and -9.692% and -21.27% | – |
| CC(C(=O)N1CCOCC1)n1nc(-c2cccs2)cc(N)c1=O (configuration not stated) | – | -6.596% |
| c1ccc(-c2noc([C@@H]3Cc4nc[nH]c4CN3)n2)cc1 | 8.153% and 22.58% | – |
| CC(C)c1nc2c(n1C)CCN(Cc1nc(-c3ccsc3)no1)C2 | 73.25% and 58.56% and 70.51% | – |
| Cn1ccc(C(=O)N2CCCC2c2[nH]ncc2C(N)=O)n1 (configuration not stated) | – | 3.652% |
| NC(=O)N1CCC2(CC1)CC(=O)N(CC1CCCO1)c1ccccc12 (configuration not stated) | – | 6.567% |
| O=C(c1ccc(C2CCCO2)s1)N1Cc2ccccc2C1 (configuration not stated) | -3.474% and -5.294% and -6.784% | – |
| Cc1cc(C)n(CC2CCCN2CCS(C)(=O)=O)n1 (configuration not stated) | – | 6.268% |
| COc1ccc(-n2ncc3c2NC(=O)CSC3C(C)C)cc1 (configuration not stated) | – | -10.71% |
| COCCNC(=O)C1(CCCc2cccnc2)CCCN1C (configuration not stated) | – | 16.89% |
| CC(=O)N1CCCC(C(=O)c2cnn(-c3ccc(F)cc3)c2N)C1 (configuration not stated) | 27.98% and 70.48% and 45.02% | – |
| CN1CCOC(CNC(=O)CCCOc2cccc(F)c2)C1 (configuration not stated) | 7.848% and 7.883% and 5.332% | – |
| O=C(c1ccc(OCC2CC2)nc1)N1CCCC(n2cccn2)C1 (configuration not stated) | – | -19.18% |
| O=C(O)c1cc(S(=O)(=O)Nc2ccc(F)c(Cl)c2)cc2c1OCCO2 | – | 12.45% |
| CC(C)c1cc(NC(=O)c2ccc(NC3CC3)nc2)[nH]n1 | – | 15.54% |
| CC(C)NC(=O)CC1CC2(CCN(CC3CC3)CC2)Oc2ccccc21.O=C(O)C(F)(F)F (configuration not stated) | – | 11.82% |
| NC(=O)c1nc2c(s1)CCN(C(=O)Nc1ccccc1)CC2 | – | 13.34% |
| COc1ccc(CN(C)c2ccc(-c3nccn3C)nn2)cc1OC | 63.95% and 77.57% | – |
| COc1ccccc1C1(C(=O)NCCN2CCCCC2)CCOCC1 | – | 7.717% |
| COc1ccccc1CNC(Cc1cccs1)c1nc(C)cs1.Cl (configuration not stated) | – | -2.216% |
